SMN2 splice up = qHTS Assay for Enhancers of SMN2 Splice Variant Expression | Potency, µM (series often up to 46.1 µM), for inactives: at the top dose activity change, positive = activation, hits mostly activators | AID 1458, 2008 | 2.8% of 210,000 active | HEK293 SMN2-luciferase splicing reporter, luminescence, 30-36 h; note: % of control where 0% means no effect; nearly all actives have a fitted effect of over 55% in size
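qHTS luciferase splicing reporter: luminescence rises when SMN2 exon 7 is included in transfected HEK293 cells. Compound exposure lasted 30-36 h at 37C, with 4.5 mM final sodium butyrate as control, followed by a ONE-Glo read.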
Rab9 prom act = qHTS Assay for Rab9 Promoter Activators; Huh7 Rab9 promoter-luciferase reporter, luminescence, 24 h; Potency, µM (titrated, usually from 9.22 µM), inactives show at the highest dose activation, negative = inhibition, actives largely listed as activators; 2.8% of 320,000 active; AID 485297, 2010; note: % of control where 0% means no effect; nearly all actives have a fitted effect of over 60% in size
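Rab9 promoter-driven luciferase in stably transfected Huh7 cells; 1500 cells/well rested 2 h, exposed to compound in DMSO for 24 h at 37 °C, 5% CO2. Luminescence read 10 min after adding luciferase reagent at ambient temperature.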
ELG1 genotox = qHTS screen for small molecules that induce genotoxicity in human embryonic kidney (HEK293T) cells expressing luciferase-tagged ELG1; 1.3% of 330,000 active; HEK293T ELG1-luciferase reporter, luminescence, 16 h; Potency, µM (highest dose often 46 µM), inactives show at the highest dose activity change, positive = activation, most hits filed as activators; note: % of control where 0% means no effect; nearly all actives have a fitted effect of over 60% in size
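Genotoxic stress is detected as increased luminescence from luciferase-tagged ELG1 in HEK293T cells, measured with ONE-Glo after a 16 hr treatment at 37 °C.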
FLuc counter = qHTS profiling assay for firefly luciferase inhibitor/activator using purifed enzyme and Km concentrations of substrates (counterscreen for miR-21 project). AID 588342, 2011. Potency, µM (doses to about 57.5 µM), for the others: at the highest dose activity change, negative = inhibition, actives largely listed as inhibitors. Luciferin 4-monooxygenase (Photinus pyralis), P08659. 6.9% of 360,000 active. purified FLuc, Km substrates, luminescence inhibition;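 note: plate controls were vehicle for no effect and reference inhibitor for full effect; nearly all actives have a fitted effect of over 55% in size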
Target sequence (P08659 whole entry, looked up): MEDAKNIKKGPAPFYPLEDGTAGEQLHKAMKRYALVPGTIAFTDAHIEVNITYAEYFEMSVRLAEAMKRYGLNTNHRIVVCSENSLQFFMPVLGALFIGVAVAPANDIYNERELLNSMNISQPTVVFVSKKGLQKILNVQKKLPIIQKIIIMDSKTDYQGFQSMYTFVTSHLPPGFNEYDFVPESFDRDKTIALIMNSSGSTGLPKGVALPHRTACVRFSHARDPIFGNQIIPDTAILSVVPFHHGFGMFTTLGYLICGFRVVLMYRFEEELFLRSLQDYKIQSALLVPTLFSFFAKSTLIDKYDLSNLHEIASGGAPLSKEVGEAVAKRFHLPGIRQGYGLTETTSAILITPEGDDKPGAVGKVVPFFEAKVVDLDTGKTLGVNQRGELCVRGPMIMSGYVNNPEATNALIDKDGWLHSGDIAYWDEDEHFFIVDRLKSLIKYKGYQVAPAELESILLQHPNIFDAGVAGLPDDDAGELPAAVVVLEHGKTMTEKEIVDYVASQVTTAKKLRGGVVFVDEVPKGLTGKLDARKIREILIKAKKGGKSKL
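Biochemical qHTS of compounds, final roughly 60 µM downward over six points, against 10 nM purified firefly luciferase using Km concentrations of substrates (10 uM D-luciferin, 10 uM ATP) in Tris acetate pH 7.5 buffer; luminescence output.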
NPC1 promoter act = qHTS Assay for NPC1 Promoter Activators | 2.4% of 320,000 active | Huh7 NPC1 promoter luciferase reporter, 24 h | Potency, µM (titrated, usually from 9.22 µM), for inactives: top-dose activation, usual class: activators; note: % of control where 0% means no effect; nearly all actives have a fitted effect of over 60% in size
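Luminescence read-out of NPC1 promoter-driven luciferase in stably transfected Huh7 cells; compounds delivered in DMSO and left 24 h at 37C, 5% CO2, qHTS titration format.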
An asterisk follows results filed as active; ? = inconclusive; / = no result given; [ ] = dose if it differs, or a comment. Compounds with a hit are over-represented: about 7.4% of the library has one in this group of screens. Calls come from the whole dose curve; as a rule, active = well fitted curve in the direction sought with a large enough effect; inconclusive = small, poorly fitted or top-dose-only effect, or another doubt; inactive = no such curve, though single readings can be large; an effect the other way counts as inactive or inconclusive. Potency is the fitted concentration of half-maximal effect.

SMILES | SMN2 splice up | Rab9 prom act | ELG1 genotox | FLuc counter | NPC1 promoter act
O=C(c1cn(-c2ccccc2)nc1-c1ccc(Cl)cc1)N1CCOCC1 | 18% | -2% | -1% | ? | -1%
O=C(Nc1ccccc1)Nc1ccc(C(=O)N2CCOCC2)cc1 | 20µM* | 1% | ? | 13µM* | ?
N=C1S/C(=C\c2cccc3ccccc23)C(=O)N1c1ccc(F)cc1 | -18% | -4% | -1% | 6% | -14%
Cc1ccc(Cl)cc1-n1nnc(-c2nsc(NC(=O)c3ccccc3Cl)n2)c1C | -25% | / | / | 12µM* | /
O=C(Oc1ccc(-c2cn3c(n2)SCC3)cc1)c1ccccc1 | ? | 1% | 18µM* | ? | 0%
Cn1c(=O)c(-c2cc(F)cc(F)c2)nc2cnc(Oc3ccccc3)nc21 | -8% | / | / | / | /
COc1ccc2cc(-c3nc4ccccc4n3C)c(=O)oc2c1 | 13µM* | 1.3µM* | ? | 5.4µM* | 2µM*
CCN(CC)S(=O)(=O)c1cccc(-c2nc3n(n2)Cc2ccccc2-3)c1 | -16% | ? | 5% | 12µM* | ?
CC1CCc2nc(/C(C#N)=C/c3cccnc3)sc2C1 (stereo not given) | 2µM* | 1.3µM* | 2.3µM* | 2.1µM* | ?
C/C(=N/NC(=O)CCc1ccccc1)c1ccc2c(c1)OCO2 | / | 10% | -1% | -11% | -4%
CN(C)c1ccc(NC(=O)c2ccc(N3CCOCC3)nc2)cc1 | / | 16% | 22% | 15µM* | 22%
CCC(=O)Nc1ccc(NC(=O)c2ccco2)cc1 | 27% | 2.8µM* | ? | 19µM* | 2.8µM*
COc1cc(/C=C2\SC(=S)N(Nc3ncc(C(F)(F)F)cc3Cl)C2=O)ccc1O | -3% | -3% | 7% | 8.5µM* | -1%
CC(=O)N1c2ccccc2C(=O)C1N(C)c1ccc(C)cc1 (stereo not given) | / | 13% | 2% | -7% | -3%
c1cc(NNc2cccc(-c3nn[nH]n3)c2)cc(-c2nn[nH]n2)c1 | -7%[9.22 µM] | / | / | / | /
COc1cccc(-c2cc(C(=O)NC3CCCC3)no2)c1 | 11µM* | 0.63µM* | 1.8µM* | 4.3µM* | 1.4µM*
O=C(/C=C/c1ccc2c(c1)OCO2)Nc1nc2ccc(F)cc2s1 | / | 1.4µM* | ? | ? | 1.8µM*
CCOc1ccc(Nc2nc(-c3cccc(Cl)c3)c3c(n2)-c2ccccc2OC3)cc1 | / | / | / | 12µM* | /
CCOc1ccc(OCc2ccc(C(=O)NCc3ccncc3)o2)cc1 | 16% | ? | ? | -21% | ?
CN(C)c1ccc(-c2noc(-c3ccccc3O)n2)cc1 | 32% | ? | ? | 0.27µM* | 0.71µM*
COc1ccccc1C(=O)Nc1cc2c(cc1C(=O)O)OCCCO2 | / | -3% | 4% | -14% | -3%
COc1cc(OC)c(C(=O)OC(C)C(=O)NCc2ccc3c(c2)OCO3)cc1OC (stereo not given) | / | / | -3% | / | /
CCCC(C)NC(=O)CN1C(=O)c2cccc3cccc1c23 (stereo not given) | / | 0% | -3% | -3% | 2%
COc1ccc(C(=O)/C=C2\NCC3c4ccccc4CCN3C2=O)cc1 (stereo not given) | 9% | ? | 0% | 6µM* | 23%
CCC(CC)C(=O)OCc1cc(=O)n2nc(C3CC3)sc2n1 | / | / | / | -4% | /
SMILES | SMN2 splice up | Rab9 prom act | ELG1 genotox | FLuc counter | NPC1 promoter act
Oc1[nH]c2ccccc2c1N=Nc1ncnc2c1oc1ccccc12 | / | ? | 0% | ? | ?
Cc1ccccc1CN1C(=O)c2ccccc2S(=O)c2ccc(C(=O)NCc3ccc(Cl)cc3)cc21 (stereo not given) | / | / | / | -2% | /
CCc1ccc(N(CC)C(=O)c2cn(C)c(=O)c3ccccc23)cc1 | / | 1% | 11% | 0% | -1%
O=C(COc1ccc(F)cc1)NCC(c1ccc(Cl)cc1)N1CCCCC1 (stereo not given) | / | / | / | -8% | /
COC(=O)Cc1ccc(NC(=S)N2CCCC(C)C2)cc1 (stereo not given) | ? | ? | ? | 1.5µM* | 24%
O=C(CCS(=O)(=O)c1ccccc1)Nc1cccc(-c2nc3ccccc3s2)c1 | -111% | ? | ? | 6.7µM* | ?
O=C(Nc1nc2ccccc2s1)c1cc2c(s1)-c1ccccc1OC2 | -13% | ? | 13µM* | -11% | 26%
C=C(C(=O)C(C)(C)O)C(O)c1ccc([N+](=O)[O-])cc1 (stereo not given) | -4% | / | / | / | /
O=C(N/N=C/c1ccccc1[N+](=O)[O-])c1ccc2nc[nH]c2c1 | / | 2.8µM* | ? | 13µM* | ?
CCc1ccc(OCc2ccc(C(=O)OC)o2)cc1 | / | ? | ? | 17µM* | ?
CC(=O)c1ccc(OCCCC(=O)NCCc2ccccc2)cc1 | / | -3% | 7% | 1% | 2%
CC(=O)NS(=O)(=O)c1ccc(NC(=O)c2ccccn2)cc1 | 0% | -18% | 0% | -4% | -6%
CCOc1ccc(NC(=O)CN(c2ccc(OC)cc2)S(C)(=O)=O)cc1 | -6% | 26% | 16µM* | 21µM* | ?
COc1ccc(C2CC(=O)c3sc(NC(C)=O)nc3C2)cc1 (stereo not given) | -13% | 24% | ? | 27µM* | 26%
CC1CN(S(=O)(=O)c2cc(C(=O)NC(C)c3cccnc3)ccc2Cl)CC(C)O1 (stereo not given) | / | / | -2% | / | /
O=C(COC(=O)c1ccccc1O)Nc1cc([N+](=O)[O-])ccc1Cl | / | -1% | 5% | 0% | -5%
C=CCOc1ccc(C2NC(=S)NC3=C2CCc2ccccc23)cc1 (stereo not given) | / | -11% | 24% | 6µM* | 1%
Cc1ccc(CNC(C)c2ccccc2)s1 (stereo not given) | -2% | / | / | 1% | /
CC(c1ccccc1)N1C(=O)c2ccc(C(=O)Nc3ccccc3C(=O)O)cc2C1=O (stereo not given) | / | 3% | -12% | 24µM* | -5%
CCc1nc(SCc2cc(=O)c3cc(C)ccc3[nH]2)n[nH]1 | / | / | / | -6% | /
Cc1ccc(OCC(=O)N2CCN(c3ccc([N+](=O)[O-])c(N4CCOCC4)c3)CC2)cc1 | 4% | -4% | -1% | -2% | 1%
Cn1c2ccccc2c(=O)c2cc(C#CC3=CCCCC3)ccc21 | / | ? | ? | 6.7µM* | ?
O=C(COC(=O)c1ccccc1Br)NCC1CCCO1 (stereo not given) | / | / | 5% | / | /
Cc1nc2cc(NC(=O)N3CCCCC3)ccc2n1C | 13µM* | 30% | ? | ? | 20%
CCOc1ccccc1-n1c(N)c(C(=O)OC)c2nc3ccccc3nc21 | -2% | / | / | -6% | /
Cc1ccc(NC(=O)C(C)Sc2nc(-c3ccccc3)c(C#N)c(=O)[nH]2)c(C)c1 (stereo not given) | / | / | / | 12µM* | /
COc1ccc(-c2cc(=O)c3c(O)cc(O)cc3o2)cc1 | ? | 3.2µM* | ? | 1.9µM* | ?
O=C(OCC(=O)N1CCc2ccccc21)c1cccnc1Cl | 2% | 5% | ? | 11µM* | 18%
COc1ccc(N=Cc2nc(-c3ccccc3)oc2OC(C)=O)cc1 | / | 2% | 0% | -10% | 2%

Compound activity from PubChem.
